Reference: article PMC5540273 (PLoS ONE, 2017)

Assays:
Conditions in all cases: concentration: 1 μM, replicates: in singlicate; n = 1
STK36 = tested on: STK36
STK39 = tested on: STK39
SYK = tested on: SYK
SgK110 = tested on: SgK110
TAK1 = tested on: T1, TAK1
T1 construct: gene MAP3K7

TAOK1 = tested on: TAOK1
TAOK2 = tested on: TAOK2
TAOK3 = tested on: TAOK3
TBK1 = tested on: TBK1
TEC = tested on: TEC
TESK1 = tested on: TESK1
TGFBR1 = tested on: TGFBR1
TGFBR2 = tested on: TGFBR2
TIE1 = tested on: TIE1
TIE2 = tested on: T2, TIE2
T2 construct: gene TEK

TLK1 = tested on: TLK1
TLK2 = tested on: TLK2
TNIK = tested on: TNIK
TNK1 = tested on: TNK1
TNK2 = tested on: TNK2
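Also: KINOMEscan kinase panel screen.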

Compound | %Inh (STK36) [%] | %Inh (STK39) [%] | %Inh (SYK) [%] | %Inh (SgK110) [%] | %Inh (TAK1) [%] | %Inh (TAOK1) [%] | %Inh (TAOK2) [%] | %Inh (TAOK3) [%] | %Inh (TBK1) [%] | %Inh (TEC) [%] | %Inh (TESK1) [%] | %Inh (TGFBR1) [%] | %Inh (TGFBR2) [%] | %Inh (TIE1) [%] | %Inh (TIE2) [%] | %Inh (TLK1) [%] | %Inh (TLK2) [%] | %Inh (TNIK) [%] | %Inh (TNK1) [%] | %Inh (TNK2) [%]
Cc1cccc(Nc2nc(NCCN)ncc2C(N)=O)c1 [GSK1292139] | 0 | 14 | 97 | 91.1 | 83 | 15 | 66 | 9 | 28 | 40 | 0 | 0 | 0 | 0 | 0 | 18 | 17 | 89 | 0 | 0
COc1cccc2c(-c3ccncc3)c(-c3ccc(F)cc3)nn12 [GW468513] | 54 | 14 | 0 | 0 | 0 | 0 | 0 | 0 | 2 | 4 | 0 | 65 | 47 | 33 | 0 | 0 | 0 | 69 | 0 | 14
COc1cccc(C2=C(Nc3cccc(O)c3)C(=O)NC2=O)c1 [SB-390771] | 0 | 8 | 22 | 18 | 100 | 10 | 36 | 9 | 30 | 7 | 34 | 19 | 0 | 0 | 0 | 29 | 33 | 0 | 0 | 15
O=C(Nc1n[nH]c2nc(-c3cccc(O)c3)ccc12)C1CC1 [SB-711805] | 14 | 4 | 40 | 0 | 15 | 88 | 12 | 34 | 23 | 0 | 0 | 4 | 87 | 0 | 21 | 9 | 100 | 65 | 4 | 0
CN(C)CCOc1ccc(-c2cc(-c3ccc(Cl)c(O)c3)c(-c3ccncc3)[nH]2)cc1.Cl.Cl [SB-684387] | 63 | 33 | 2 | 0 | 32 | 0 | 1 | 0 | 28 | 0 | 19 | 54 | 75 | 4 | 39 | 16 | 7 | 33 | 28 | 15
N#Cc1cnc2cc(-c3cnc(CNCCN4CCOCC4)s3)ccc2c1Nc1ccc(Oc2ccccc2)cc1 [GW664114] | 7 | 0 | 82 | 0 | 12 | 0 | 0 | 0 | 34 | 88 | 6 | 6 | 0 | 11 | 6 | 21 | 11 | 92.9 | 99 | 94.6
CC(=O)Nc1cn2nc(Oc3cccc(NC(=O)c4cccc(C(F)(F)F)c4)c3)ccc2n1 | 0 | 15 | 14 | 0 | 21 | 0 | 34 | 0 | 57 | 18 | 13 | 9 | 0 | 81 | 65 | 0 | 0 | 38 | 68 | 0
CCOc1nccc(-c2c(-c3ccc(F)cc3)ncn2C2CCNCC2)n1 [SB-249175] | 24 | 74 | 32 | 0 | 34 | 100 | 0 | 73 | 23 | 10 | 12 | 19 | 11 | 23 | 19 | 0 | 15 | 49 | 21 | 0
Cl.Cl.NCC(NC(=O)c1cc(-c2cccnc2)c(-c2ccnc3[nH]ccc23)s1)c1ccccc1 (centres unmarked) [GSK1323434] | 0 | 64 | 18 | 0 | 45 | 29 | 0 | 0 | 2 | 27 | 19 | 22 | 27 | 19 | 0 | 14 | 0 | 77 | 0 | 16
CC(C)c1nc(-c2cccc(NS(=O)(=O)c3c(F)cccc3F)c2)c(-c2ccnc(Nc3ccc(N4CCOCC4)nc3)n2)s1.Cl [GSK1723980] | 100 | 10 | 69 | 0 | 81 | 0 | 0 | 0 | 18 | 80 | 100 | 93.1 | 92.4 | 92.5 | 97.2 | 16 | 0 | 12 | 100 | 98.5
